This note sets out measurements from PubChem BioAssay AID819 (Columbia University Molecular Screening Center, 2007).

About 280 (0.3%) of roughly 94,000 compounds were called active.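 Rule for the calls: active = activation above 40%, about the mean plus 3 SD, also judged a hit on visual image review; inconclusive = activation above 40% but not a hit on visual review; inactive = activation not above 40% and no visual hit.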 The full list was thinned out, with actives kept by preference.

The nature of this test: enhancers of NFkB p65 translocation in HUVEC – imaging, IL-1B stimulus, high-content imaging, primary screen (AID 819).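 Note: percent activation is computed from the nuclear over cytoplasmic p65 intensity ratio.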 To be noted: HUVEC IL-1B NFkB p65 nuclear translocation imaging; at 2 µM; hits give high values.
As to `CCN(CC)c1nc(-c2ccccc2)cc(C(F)(F)F)c1C#N`, the activation is 1.7% (inactive). As for `CCn1c(COc2ccc(OC)cc2)nnc1SCC(=O)Nc1cc(OC)ccc1OC`, the figure is 4.96% (inactive). As to `Cc1ccnc(N2CCC(C(=O)NC3CCCCCC3)CC2)n1`, the activation was -7.5% (inactive). With `Cc1ccc(OCC(=O)N/N=C/c2ccncc2)cc1` the figure was 9.97% (inactive).

Turning to `O=C(CN1CCN(S(=O)(=O)c2ccc3ccccc3c2)CC1)NC(=O)NC1CCCCC1`, the activation is -3.21% (inactive). As for `CCn1c(SCc2ccc(C)cc2)nnc1-c1nn(-c2ccccc2)ccc1=O`, the figure is 0.15% (inactive); as for `O=C(Nc1ccccc1[N+](=O)[O-])C1C(c2ccccc2)=C1c1ccccc1`, -5.91% (inactive); as for `CC(=O)c1ccc2c(ccc3ccccc32)c1`, 8.21% (inactive). With `CC(C)(C)c1ccc(C(=O)NNC(=O)Cc2ccccc2)cc1`, the activation was 41.9% (active). Consider `COc1ccccc1NC(=O)c1ccc2nc(N3C(=O)CCC3=O)sc2c1`, for which the activation is 11.6% (inactive).

For `CC(C)CNC(=S)NNC(=O)c1ccccc1OC(F)F`, the activation is -19% (inactive). As for `Cc1cccc(C)c1-n1c(C)cc(/C=C2\C(=O)NN(c3ccccc3)C2=O)c1C`, the figure is -7.75% (inactive); as for `O=C(Nc1ccc(Cl)cc1)OCc1cc(-c2ccccc2)on1`, 15.4% (inactive). As for `Cc1cc(Nc2ccccc2)nc(N)n1`, the figure is 19.9% (inactive); as for `CCOc1ccccc1/C=c1\sc2nc(-c3ccco3)nn2c1=O`, 53.9% (active). As for `CCOC(=O)NNC(=O)c1ccc(Cl)cc1`, the figure is -2.19% (inactive); as for `CC(C)NC(=O)NC(=O)COC(=O)c1ccc(NC(=O)CC#N)cc1`, 5.58% (inactive); as for `O=C(CCc1ccc(S(=O)(=O)NC2CCCCC2)cc1)NCc1ccccc1`, 1.98% (inactive). For the compound `CN1CC(c2ccccc2)C2(COc3ccccc3C2=O)C12C(=O)Nc1ccccc12` (stereo unspecified), the activation was 0.22% (inactive). With `CS(=O)(=O)N(CC(=O)Nc1ccc(F)cc1F)c1cccc([N+](=O)[O-])c1` the figure was 2.79% (inactive); with `O=C(Nc1cc2ccccc2oc1=O)C1CCCCC1`, -8.41% (inactive). As for `COc1ccc(NC(=O)CSc2nc(N)c(-c3ccccc3)c(=O)[nH]2)cc1`, the figure is 8.34% (inactive); as for `COCc1cc(C(C)=O)ccc1OC`, 2.42% (inactive). `O=C1c2ccccc2C(=O)c2c1cccc2N1CCN(CCO)CC1`: the activation is 11.4% (inactive). Turning to `O=C(NC1CCc2ccccc21)C12CN(Cc3ccccc3)CC1C(c1cccc([N+](=O)[O-])c1)=NO2` (stereo unspecified), the activation is -3.33% (inactive).

For `Cc1cc([N+](=O)[O-])c(NC2CCCCC2)c([N+](=O)[O-])c1`, the activation is 3.11% (inactive).

As to `CCCn1nnc(NC(=O)COc2ccc(CC)cc2)n1`, the activation was 6.08% (inactive). In the case of `Clc1ccc(-c2nnc(-c3ccccc3)nc2N2CCSCC2)cc1`, the activation is 6.76% (inactive). As for `O=C1c2ccccc2C(=O)c2c1cccc2N1CCN(Cc2ccccc2)CC1`, the figure is -2.37% (inactive); as for `CCOC(=O)C1=C(C)NC(C)=C(C(=O)OCC)C1C1=COCCO1`, 42.7% (active). In the case of `CCOc1ccccc1C(=O)NCc1ccco1`, the activation is 8.02% (inactive). As for `Cc1[nH][nH]c(=O)c1N=Nc1ccccc1`, the figure is 19.6% (inactive); as for `Cc1cc(O)cc(O)c1C(=O)Cc1cnn(-c2ccccc2)c1`, -0.94% (inactive); as for `COc1ccc(CCNC(=S)NC(=O)/C=C/c2ccc(C)cc2)cc1OC`, -6.74% (inactive).

For `CC(=O)NS(=O)(=O)c1ccc(NC(=S)NC(=O)C(C)(C)C)cc1`, the activation was 4.05% (inactive).

On to `CCOC(=O)c1cnc(-c2ccccc2)nc1Oc1ccc(C)cc1`, for which the activation was -7.86% (inactive).

On to `CC12c3ccccc3C(c3ccccc31)C1C(=O)N(Cc3cccnc3)C(=O)C12` (stereo unspecified), for which the activation is -8.61% (inactive). With `COc1ccc(C(=O)Cc2cnn(-c3ccccc3)c2)c(O)c1`, the activation was 52.4% (active).

As to `Cc1cc(C(=O)OCC(=O)Nc2ccc(F)c(F)c2)c(C)o1`, the activation is -18.7% (inactive). In the case of `O=C(COC(=O)c1ccccc1NC(=O)c1ccco1)Nc1ccc2c(c1)OC(F)(F)O2`, the activation is 0.88% (inactive). As for `CC(C)OC(=O)c1c(NC(=O)c2ccco2)sc2c1CCCC2`, the figure is -2.72% (inactive); as for `CCn1c(SC)nc(O)c(C(c2ccc(OC)c(O)c2)c2c(O)nc(SC)n(CC)c2=O)c1=O`, 59.4% (active); as for `COc1cccc(-c2cc(C(=O)N/N=C/c3ccc(OC)c(COC(C)=O)c3)c3ccccc3n2)c1`, 0.06% (inactive). As for `Cc1ccccc1-n1c(C)cc(/C=N/NC(=O)c2ccc(CN3CCOCC3)cc2)c1C`, the figure is 20.5% (inactive); as for `CCN1CCN(Cc2c(O)ccc3c(=O)c(-c4ccc(OC)c(OC)c4)c(C(F)(F)F)oc23)CC1`, 65.5% (active); as for `COc1cc(OC)cc(C(=O)NC2CCN(C(=O)N3c4ccccc4Sc4ccccc43)CC2)c1`, 1.07% (inactive). Regarding `c1ccc(-n2ncc3c(N4CCCC4)ncnc32)cc1`, the activation is 12.2% (inactive). For the compound `CC1=C(C(N)=O)C(c2sccc2C)n2nnnc2N1` (stereo unspecified), the activation was -11.1% (inactive). With `O=C(Cn1cncn1)N/N=C/c1c2ccccc2cc2ccccc12` the figure was -10.3% (inactive); with `CC1CCc2c(c3ccccc3[nH]c2=O)O1` (stereo unspecified), -2.19% (inactive); with `CC(C)c1ccc(NC(=O)CCN2C(=O)c3ccc([N+](=O)[O-])cc3C2=O)cc1`, 6.09% (inactive).

Regarding `COC(=O)CNC(c1ccccc1Cl)c1cc(Br)ccc1NC(=O)CCN1CCOCC1` (stereo unspecified), the activation is 0.94% (inactive). As for `COc1ccc(NC(=O)Cn2c(-c3ccc(OC)cc3)cn(-c3ccc(C)cc3)c2=O)cc1`, the figure is 5.6% (inactive); as for `COc1ccc2c(c1OC)C(=O)OC2c1c(O)nc(SC)n(-c2ccccc2)c1=O` (stereo unspecified), 1.27% (inactive). As for `C=CCn1c(Cn2nnc3ccccc32)nnc1SCC(=O)N/N=C/c1cc(Br)cc(OC)c1O`, the figure is -7.49% (inactive); as for `COc1ccc(OC)c(C(=O)c2coc3ccc(O)c(CN4CCOCC4)c23)c1`, -5.05% (inactive); as for `COc1ccc(NC(=O)CCNC(=O)Cn2ccc3ccccc3c2=O)c(OC)c1`, 49.9% (active). As for `COc1ccc(C2CC(c3cccs3)=Nc3ccccc3S2)cc1OC` (stereo unspecified), the figure is 3.96% (inactive); as for `S=C(NCCC1=CCCCC1)Nc1ccccc1`, -10.4% (inactive). In the case of `CN(C)/C=C/C(=O)c1ccccc1F`, the activation is -2.94% (inactive). Turning to `Cc1ccc2c(c1)N(CC(=O)N(Cc1ccccn1)Cc1ccco1)C(=O)C(C(C)C)O2` (stereo unspecified), the activation is -18% (inactive). As for `CCOc1ccc(C(CCc2ccccc2)NC(=O)c2ccc(OC)c(OC)c2)cc1OCC` (stereo unspecified), the figure is -8.44% (inactive); as for `CCOC(=O)C1=C(c2ccccc2)N=C2SCC(=O)N2C1c1ccc(O)c(OC)c1` (stereo unspecified), 22.6% (inactive). With `COc1cccc(/C=N/NC(=O)C(=O)N2CCCC2)c1` the figure was -4.21% (inactive); with `O=S(=O)(c1ccc(F)cc1)n1ccc(-c2cnc(-c3ccccc3)s2)n1`, 5.1% (inactive); with `COc1ccc(-c2[nH]nc(-c3ccccc3)c2-c2nc3ccccc3[nH]2)cc1`, -1.89% (inactive). As for `COC(=O)CNC(=O)c1ccccc1[N+](=O)[O-]`, the figure is 2.74% (inactive).

As for `CN(CC#CCC(c1ccccc1)c1ccccc1)C(C)(C)C`, the activation was 6.49% (inactive). As for `CCOC(=O)CC(=O)CSc1nc(-c2ccccc2)cc(-c2ccc(Cl)cc2)c1C#N`, the figure is 5.19% (inactive). As for `COc1ccccc1NC(=O)[C@H](COCc1ccccc1)NC(=O)OC(C)(C)C`, the figure is 8.44% (inactive); as for `CN(C)c1ccc(NC(=S)N(CCc2ccccc2)C2CC(=O)N(c3c(Cl)cccc3Cl)C2=O)cc1` (stereo unspecified), -17.7% (inactive). With `O=C(Nc1cccc(Cl)c1)Nc1nnc(-c2ccccc2)o1` the figure was -2.48% (inactive).

Take `COc1ccc(C(=O)n2nc(-c3ccc(Cl)cc3)nc2N)cc1OC`: the activation was 41.4% (active).

Consider `CC(C)c1ccc(N2CCN(C(=O)c3ccccc3NC(=O)/C=C(\C(=O)O)c3ccccc3)CC2)cc1`, for which the activation is 24.1% (inactive). As for `CCOc1ccc(-c2c(C)n([O-])c3c([n+]2=O)CCCC3)cc1`, the figure is 0.86% (inactive); as for `COc1ccc(C(=O)n2nc(-c3ccc(C)cc3)nc2N)cc1OC`, -6.6% (inactive). For `CCCN1Cc2cccc(C(=O)Nc3ccc(S(=O)(=O)N4CCCCCC4)cc3)c2C1=O`, the activation was 7.44% (inactive).

In the case of `O=C(CN1CCN(c2ccc(Cl)cc2)CC1)N1CCCC1`, the activation was -4.06% (inactive). For the compound `CC1CCC2(CC1)NC(=O)N(CC(=O)c1cccn1C)C2=O` (stereo unspecified), the activation was -10.9% (inactive). With `O=C(Cc1ccccc1)Nc1c(C(=O)N2CCCCCC2)cnn1-c1ccccc1` the figure was -2.59% (inactive); with `Cc1cc(C)n(-c2cc(Oc3ccccc3)ncn2)n1`, 43.8% (active); with `CCCCNC(=O)CCn1c(=S)[nH]c2cc3c(cc2c1=O)OCO3`, -3.47% (inactive). As for `Cc1c(Br)cc(C(=O)N2CCCCCC2)c(C)c1C`, the figure is 11.9% (inactive); as for `CCC(C)n1c(-c2cc(OC)c(OC)c(OC)c2)nc2nc3ccccc3nc21` (stereo unspecified), 6.63% (inactive). `Cc1ccccc1/[N+]([O-])=C/c1ccncc1`: the activation is 15.8% (inactive). With `CCOn1c(SC(C)C)nc2ccccc2c1=O` the figure was -7.95% (inactive); with `O=c1nc2s/c(=C\c3ccco3)c(=O)n2nc1Cc1ccccc1`, 10.3% (inactive). With `COC(=O)c1c(NC(=O)c2cccs2)sc2c1CCCC2` the figure was -38.1% (inactive). As for `CCN1CCC(=NNC(=O)c2ccc(C)c([N+](=O)[O-])c2)CC1`, the figure is 9.79% (inactive); as for `O=C1C(=O)N(c2ccccc2)c2ccccc21`, -1.05% (inactive). As for `Brc1cnc(N2CCCC2)nc1N1CCCCC1`, the activation is 41.1% (active).

With `CC(Oc1ccc(Cl)cc1Cl)C(=O)/C=C/N(C)C` (stereo unspecified), the activation was 4.7% (inactive). With `CC(=O)c1cnc(SCCN2C(=O)c3ccccc3C2=O)nc1C` the figure was -4.03% (inactive). `COc1ccc(NC(=O)CCN2CCCC2)c(OC)c1`: the activation was -7.64% (inactive). As for `CCCCOC(=O)Nc1sc2nc(C)cc(C)c2c1-n1cccc1`, the figure is -1.73% (inactive); as for `NC(=NC(=O)c1ccccc1)N1CCOCC1`, 3.72% (inactive).
